Screens (PubChem)
L3MBTL1 block: qHTS Assay for the Inhibitors of L3MBTL1; AlphaScreen L3MBTL1–H3K9me1 peptide binding; actives 0.66% (n = 230,000); Lethal(3)malignant brain tumor-like protein 1 (Homo sapiens), Q9Y468; Potency, µM (titrated, usually from 57.1 µM), inactives show at the top dose activity, negative = inhibition, usual class: inhibitors; note: % is set by controls: 0 for no effect and ±100 for the full control effect; nearly all actives have a fitted effect of over 60% in size
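Displacement of a biotinylated histone H3(1-15) peptide monomethylated at Lys9 (75 nM) from L3MBTL1 (50 nM) was measured by AlphaScreen after a 30 min room-temperature compound incubation; cefsulodin titration served as intraplate control.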
G9a inh: qHTS Assay for Inhibitors of Histone Lysine Methyltransferase G9a; Potency, µM (series often up to 102 µM), without a hit: at the highest dose activity, negative = inhibition, actives largely listed as inhibitors; G9a H3K9 monomethylation, AlphaScreen, 2 h; actives 8.8% (n = 350,000); note: % is set by controls: 0 for no effect and ±100 for the full control effect; nearly all actives have a fitted effect of over 75% in size
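Compounds were preincubated with 20 nM G9a for 15 min, after which biotinylated H3K9 peptide (500 nM) and SAM (20 uM) started a 2 h room-temperature reaction. Monomethylated product was quantified by antibody-based AlphaScreen chemiluminescence.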
Sfp inh: qHTS Assay for Inhibitors of Bacillus subtilis Sfp phosphopantetheinyl transferase (PPTase) | actives 3.5% (n = 310,000) | Potency, µM, without a hit: largest response in the series, negative = inhibition, hits mostly inhibitors | Biochemical Sfp PPTase activity, qHTS | 4'-phosphopantetheinyl transferase ffp (Bacillus subtilis), Q9F4F7;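 note: the enzyme is Sfp with the accession as filed and its product quenches rhodamine fluorescence; 0% = enzyme reaction without inhibitor and -100% = no enzyme wells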
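Step 1, compound plus 15 nM Sfp-PPTase, 15 min, room temperature. Step 2, add rhodamine-CoA (5 uM) and BHQ-2-YbbR (12.5 uM). Step 3, read 525/598 nm fluorescence at 0 and 30 min.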
JMJD2A Tudor: qHTS Assay for Inhibitors of JMJD2A-Tudor Domain; AlphaScreen JMJD2A-Tudor / H3K4me3 peptide binding; Potency, µM (series often up to 114 µM), for inactives: at the top dose activity change, negative = inhibition, hits mostly inhibitors; actives 4.4% (n = 390,000); AID 504339, 2011; note: % is set by controls: 0 for no effect and ±100 for the full control effect; nearly all actives have a fitted effect of over 50% in size
Target sequence (O75164 whole entry, looked up, the tested form may be a part): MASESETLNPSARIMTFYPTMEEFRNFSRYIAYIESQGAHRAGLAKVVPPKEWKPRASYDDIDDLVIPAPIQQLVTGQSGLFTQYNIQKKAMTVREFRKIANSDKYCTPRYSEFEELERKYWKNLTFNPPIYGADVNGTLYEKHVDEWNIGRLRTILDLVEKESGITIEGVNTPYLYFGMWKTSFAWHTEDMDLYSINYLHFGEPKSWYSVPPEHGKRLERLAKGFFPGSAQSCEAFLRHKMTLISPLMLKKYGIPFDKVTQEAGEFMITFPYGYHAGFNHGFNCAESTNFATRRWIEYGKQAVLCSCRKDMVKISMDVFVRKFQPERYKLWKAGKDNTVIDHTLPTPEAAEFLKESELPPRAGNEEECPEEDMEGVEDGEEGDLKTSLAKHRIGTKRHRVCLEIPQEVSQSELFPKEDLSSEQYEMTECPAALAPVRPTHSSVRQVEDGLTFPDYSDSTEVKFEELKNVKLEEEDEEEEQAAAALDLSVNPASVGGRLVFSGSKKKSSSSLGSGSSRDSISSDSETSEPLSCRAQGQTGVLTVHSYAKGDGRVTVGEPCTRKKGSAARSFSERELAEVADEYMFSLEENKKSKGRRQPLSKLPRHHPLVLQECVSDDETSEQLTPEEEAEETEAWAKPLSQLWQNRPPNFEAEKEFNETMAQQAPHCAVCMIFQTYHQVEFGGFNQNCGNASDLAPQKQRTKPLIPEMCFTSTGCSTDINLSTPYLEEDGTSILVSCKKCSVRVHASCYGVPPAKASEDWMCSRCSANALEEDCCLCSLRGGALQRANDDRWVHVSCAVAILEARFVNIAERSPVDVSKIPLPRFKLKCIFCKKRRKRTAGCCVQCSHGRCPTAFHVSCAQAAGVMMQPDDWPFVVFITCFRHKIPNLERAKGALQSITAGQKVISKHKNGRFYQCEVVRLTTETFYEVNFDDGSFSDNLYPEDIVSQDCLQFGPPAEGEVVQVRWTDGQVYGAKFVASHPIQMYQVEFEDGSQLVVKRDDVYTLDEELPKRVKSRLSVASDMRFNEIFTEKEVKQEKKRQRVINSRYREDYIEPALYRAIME
BAZ2B block: qHTS Assay for Inhibitors of BAZ2B; Bromodomain adjacent to zinc finger domain protein 2B (Homo sapiens), Q9UIF8; AlphaScreen BAZ2B-H3K14Ac peptide displacement; Potency, µM (highest dose often 114 µM), for inactives: at the highest dose activity change, negative = inhibition, actives largely listed as inhibitors; actives 4.4% (n = 360,000); AID 504333, 2011; note: % is set by controls: 0 for no effect and ±100 for the full control effect; nearly all actives have a fitted effect of over 60% in size
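BAZ2B (50 nM) with biotin-H3(5-23)K14Ac peptide (50 nM) in PBS pH 7.4, 0.01% Tween-20, preformed 30 min, then compound 30 min at room temperature; top concentration 110uM. AlphaScreen streptavidin donor/nickel chelate acceptor beads (10 ug/mL final), 20 min dark, signal read.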
HP1b chromo inh: HTS for Inhibitors of HP1-beta Chromodomain Interactions with Methylated Histone Tails | AlphaScreen HP1-beta / biotin-H3K9me3 peptide binding | Potency, µM (titrated, usually from 114 µM), inactives show top-dose activity change, negative = inhibition, usual class: inhibitors | actives 0.56% (n = 390,000); note: nearly all actives have a fitted effect of over 70% in size
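Compound inhibition of the preformed complex between 50 nM HP1-beta and 50 nM biotinylated H3K9me3 peptide was read by AlphaScreen. Buffer was PBS pH 7.4 with 0.01% Tween-20. Incubations ran 30 min at room temperature, with 10 ug/mL donor/acceptor beads.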
* marks the source's active call; other numbers are inactive results; ? = inconclusive; · = not tested or not shown; [ ] = remark or other dose. A selection: hits, their analogues and other compounds. The true share with any hit is near 12%. Calls come from the whole dose curve; as a rule, active = well fitted curve in the direction sought with a large enough effect; inconclusive = small, poorly fitted or top-dose-only effect, or another doubt; inactive = no such curve, though single readings can be large; an effect the other way counts as inactive or inconclusive. Potency is the fitted concentration of half-maximal effect.

SMILES | L3MBTL1 block | G9a inh | Sfp inh | JMJD2A Tudor | BAZ2B block | HP1b chromo inh
CC(C)(C)C1CCc2c(sc(NC(=O)c3ccco3)c2C(N)=O)C1 (stereo not given) | 6% | 5%[59 µM] | 0% | -15%[11.4 µM] | 5% | 33%
CC(C(=O)Nc1ccc2c(c1)OCCO2)N(C)CC(=O)Nc1ccccc1Br (stereo not given) | 6% | ? | · | -23% | 2% | 15%
Clc1ccccc1-c1ccc(/C=N/Nc2nncc(-c3ccccc3)n2)o1 | -2% | -17% | -9% | -22% | -22% | 20%
Cn1c(=O)c(C(=O)COC(=O)c2cc(C(F)(F)F)nc3ccccc23)c(N)n(Cc2ccccc2)c1=O | -2% | ? | 14% | · | -26% | ·
CCN1C(=O)C2C(C1=O)N1C(c3ccccc3)C3C(=O)N(CC)C(=O)C3N1C2c1ccccc1 (stereo not given) | · | -2%[59 µM] | 13% | 1% | 1% | 11%
CCOC(=O)c1c(NC(=O)C2C3C=CC(C3)C2(C)C(=O)O)sc2c1CCCC2 (stereo not given) | -15% | -15%[59 µM] | 5% | -34% | 56µM* | 4%
CCC(C)[C@H](NC(=O)OC(C)(C)C)C(=O)N/N=C/c1cccc2nccnc12 (stereo not given in full) | · | ? | ? | 3% | -36% | 36%
CC(C)(C)NC(=O)CN(C(=O)CS(=O)CC(=O)Nc1ccc(F)cc1)c1ccccc1 (stereo not given) | 9% | 50µM* | 11% | -16% | 2% | 22%
CC(=O)Nc1sc(N/N=C/c2ccc(C)cc2)nc1-c1ccc(C)cc1 | -26% | ? | 3% | 45µM* | ? | ?
COc1ccccc1Nc1c2c(nc3ccc(N)cc13)CCCC2 | · | 40µM* | 1% | 40µM* | 35µM* | -25%
Cc1ccc(OCC(=O)NCC2(N3CCN(C)CC3)CCCCC2)cc1C | · | 2%[59 µM] | · | -1% | -20% | 70%
CCCn1c(N2CCN(CC(=O)c3c[nH]c4ccccc34)CC2)nc2c1c(=O)[nH]c(=O)n2C | 0% | ? | -27% | 45µM* | 17% | 14%
O=C(CSc1nncc(=O)[nH]1)NC1CCCCC1 | · | 21%[59 µM] | -30% | -23% | 3% | 16%
Cc1cccc(-c2nc(CCNC(=O)COc3ccccc3)cs2)c1 | · | 6%[59 µM] | · | 5% | 15% | 29%[57 µM]
COC(=O)c1ccc(NC(=O)N2CCC(CN3CCc4ccccc4C3)CC2)cc1 | · | -25%[59 µM] | · | -14% | -1% | 28%
COc1ccc(-c2csc(Nc3cccnc3)n2)cc1 | · | -14%[59 µM] | 79µM* | -20% | -35% | 13%
Cc1ccc(N2C(N)=C(C#N)C(c3cccs3)C3=C2CC(C)(C)CC3=O)cc1 (stereo not given) | · | ? | -25% | ? | -37% | 2%
C(=N\NC1=Nc2cccc3cccc1c23)/c1cccnc1 | -6% | ? | ? | ? | 40µM* | -31%
C/C(CC(=O)N1CCN(C=O)CC1)=N\NC(=O)c1ccc([N+](=O)[O-])cc1 | 9% | 10µM* | ? | -7% | 0% | 32%
CC(C)c1nc(Nc2nc3ccccc3o2)nc2c1CCCC2 | · | · | · | -19% | · | ·
Cn1cnnc1SCc1ccccc1 | · | 1.3µM* | 0% | -19% | 13% | 11%
N#Cc1c(NC(=O)CSc2nnc(-c3ccncc3)n2CC2CCCO2)sc2c1CCCC2 (stereo not given) | -4% | ? | 9% | -25% | -28% | 7%
CC(C)c1ccc(NC(=O)[C@@H](C)NC(=O)[C@@H]2Cc3ccccc3CN2)cc1 | · | ? | 6% | -12% | -21% | 51%
CCOC(=O)C1=C(C)N=c2s/c(=C\c3ccc(OCC(=O)O)cc3)c(=O)n2C1c1ccc(Cl)cc1 (stereo not given) | ? | · | -3% | 20µM* | 7.9µM* | 40µM*
Cc1ccc(S(=O)(=O)Nc2cc(Cl)c3oc4c(c3c2)C(=O)CC(C)(C)C4)cc1 | · | -2%[59 µM] | · | -7% | -14% | 37%
SMILES | L3MBTL1 block | G9a inh | Sfp inh | JMJD2A Tudor | BAZ2B block | HP1b chromo inh
CCN1CCN(CCNC(=O)c2ccc(/C=C3\Sc4ccccc4N(Cc4ccccc4F)C3=O)cc2)CC1 | -16% | 50µM* | 79µM* | 56µM* | ? | 7%
Cc1ccc2[nH]c(=O)c(Cc3ccccc3)c(O)c2c1 | 6% | 8.9µM* | ? | -3%[11.4 µM] | ? | 44%
CC(C)NC(=O)c1cc2c(Cl)nc3ccccc3c2s1 | · | 7%[59 µM] | · | -1% | 1% | 47%
COc1ccc(C(=O)CSc2nccn2C)cc1 | · | 50µM* | 56µM* | -12% | -30% | 4%
CCNc1ncc2nc(-c3ccc(OC)cc3)c(=O)n(Cc3cccs3)c2n1 | · | 2%[0.501 µM] | -8% | · | · | ·
c1ccc(CN2CCN(CCOCCOc3cccc4ccccc34)CC2)cc1 | -10% | · | 50µM* | 1.8µM* | 22µM* | 20µM*
COc1cc(Cl)c(C)cc1NC(=O)c1ccc2c(SCC(=O)O)c3c(nc2c1)CCCC3 | · | -10% | -3% | ? | ? | -4%
O=C(NCc1ccccc1Cl)C1CCN(C(=O)c2ccco2)CC1 | · | -30% | 17% | 7% | -9% | 18%
O=C(NCCc1nc2ccccc2n1CCCOc1ccccc1)C1CCCCC1 | · | · | · | -11%[57.1 µM] | · | 24%[57 µM]
CC(NC(=O)c1ccco1)C(=O)N1CCN(S(=O)(=O)c2ccccc2C#N)CC1 (stereo not given) | 1% | 11%[59 µM] | · | 5% | 7% | 34%
Cc1cc(C)c(S(=O)(=O)N2CCN(S(=O)(=O)N3CCOCC3)CC2)c(C)c1 | · | 24%[59 µM] | 18% | -18% | 2% | 2%
COc1ccc(N2CCN(C(=O)c3ccc(NS(=O)(=O)c4ccccc4)cc3)CC2)cc1 | 16% | 20µM* | 3% | -31% | 57% | ?
c1ccc(Cn2nnc3ccccc32)cc1 | -7% | 13% | 23% | 3% | 5% | 34%
Brc1ccc(OCCCCN2CCCCC2)cc1 | 56% | · | 3% | -13% | 7% | 18%
CC1(C)CC(=S)Nc2ccccc2S1 | -2% | 7.9µM* | 28µM* | -32% | -7% | ?
Cc1cccc2nc(-c3cccc(NS(=O)(=O)c4ccccc4)c3)cn12 | · | -32%[59 µM] | · | -24% | -8% | -21%
C/C(CC1CC(COCCC(C)C)OC1=O)=N\NC(N)=S (stereo not given) | 1% | 7%[0.501 µM] | 79µM* | ? | ? | 22%
CC(C)CC(=O)Nc1nc(=S)ss1 | · | 1.6µM* | 16µM* | ? | -36% | ?
COc1ccc(N2CCN(C(=O)c3csc4ccccc34)CC2)cc1 | -3% | 20µM* | 15% | ? | -30% | -25%
